Screening results as filed in PubChem.
MITF primary = inhibitors of human MITF | inhibition, % at 2.6 µM | AID 1259374 | AlphaScreen MITF homodimerization, bead proximity signal | O75030 | 0.91% of 650,000 active; in the data active = inhibition above about 50%;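 note: 0% = vehicle wells with protein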
Target sequence (O75030 whole entry, looked up): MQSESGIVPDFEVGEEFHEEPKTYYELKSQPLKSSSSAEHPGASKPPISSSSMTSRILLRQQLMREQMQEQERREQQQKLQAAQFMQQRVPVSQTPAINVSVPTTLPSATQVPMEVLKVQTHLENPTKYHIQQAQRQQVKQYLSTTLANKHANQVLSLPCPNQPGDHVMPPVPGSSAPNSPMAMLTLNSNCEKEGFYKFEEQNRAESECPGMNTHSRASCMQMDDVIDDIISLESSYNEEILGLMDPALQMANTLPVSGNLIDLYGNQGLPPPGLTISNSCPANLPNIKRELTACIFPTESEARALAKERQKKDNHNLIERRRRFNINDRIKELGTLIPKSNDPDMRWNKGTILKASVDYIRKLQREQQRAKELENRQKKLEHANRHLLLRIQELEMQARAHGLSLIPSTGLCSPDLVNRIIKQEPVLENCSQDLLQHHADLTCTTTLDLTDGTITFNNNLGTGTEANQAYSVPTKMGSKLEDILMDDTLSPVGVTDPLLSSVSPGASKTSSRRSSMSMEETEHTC
FBW7 activator = human FBW7 E3 ligase activation, primary screen | AID 1259310 | 0.13% of 650,000 active | Q969H0 | AlphaScreen FBW7–phospho-cyclin E peptide binding, activator screen | normalized activity (activation), % at 26.1 µM; in the data active = normalized activity above about 1.9%;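 note: purified mutant Fbw7 with reduced substrate affinity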
GPR151 activ = activates the human receptor GPR151; Q8TDV0; PathHunter beta-arrestin GPR151 cells, luminescence; activation, % at 11.2 µM; 1% of 650,000 active; in the data active = activation above about 4.9%;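 note: 0% = median of compound wells and 100% = cells with positive control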
TEAD-YAP inh = TEAD-YAP interaction inhibition; HEK-TIYL cells, TEAD-Gal4/YAP UAS-luciferase luminescence; 1.4% of 640,000 active; inhibition, % at 9.12 µM; AID 1259422; in the data active = inhibition above about 32%;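 note: 0% = median of test compound wells and 100% = reference inhibitor wells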
MITF inh conf = confirmation of human MITF inhibitors. AlphaScreen MITF homodimerization, biotin/His-MITF beads. 16% of 4,700 active. AID 1259372. inhibition, % at 2.6 µM. shares compounds with MITF primary;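 active = inhibition above a cutoff derived from the DMSO control wells, cut at about 28% in these data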;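 note: 0% = MITF dimer wells with DMSO only; inhibitors lower the bead chemiluminescence by keeping MITF from dimerizing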
AlphaScreen DR = optically interferes with AlphaScreen signal in dose response; shares compounds with MITF primary; AlphaScreen optical interference counterscreen, cell-free; IC50, µM; 6% of 480 active; call rule not given here
AlphaScreen intf2 = AlphaScreen optical interference, counter-screen; AID 1259376; inhibition, % at 2.6 µM; shares compounds with MITF primary; LysRS AlphaScreen counterscreen, signal interference, triplicate; 7.6% of 4,700 active;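 active = inhibition above a cutoff derived from the DMSO control wells, cut at about 30% in these data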
Numbers without * were called inactive; / = no result shown. Sampled rows, rich in hits. Any-hit rate of the full collection: about 3.5%.

SMILES | MITF primary | FBW7 activator | GPR151 activ | TEAD-YAP inh | MITF inh conf | AlphaScreen intf2 | others
CC(=O)c1cccc(N=Cc2ccc(OC(=O)c3ccccn3)cc2)c1 | 20 | 0 | -2 | -7 | / | /
CCOc1ccccc1CN1CCN(Cc2ccc3c(c2)OCO3)CC1 | 52* | 0 | 1 | 2 | 4 | 0
CN(CCc1ccccn1)Cc1ccncc1 | 83* | 0 | -1 | 3 | 2 | -1
CCn1c2ccccc2c2cc(CN3CCN(C(=O)c4cccnc4)CC3)ccc21 | 58* | 0 | 0 | -4 | 3 | 3
Oc1c(Cl)cc(CN2CCCCC2)c2cccnc12 | 110* | -1 | 1 | 83* | 110* | 101*
Cc1ccc(C)c(/C=C2\SC(N)=NC2=O)c1 | -2 | 0 | 0 | -7 | / | /
O=C(Nc1cccc2ccccc12)c1nn2c(C(F)(F)F)cc(-c3ccccc3)nc2c1Cl | -15 | 0 | -1 | -3 | / | /
CCOC(=O)c1ccc(NC(=O)CS(=O)Cc2nc(-c3ccc(C)cc3)oc2C)cc1 (configuration not stated) | 7 | 0 | -1 | 12 | / | /
NS(=O)(=O)c1ccc(N=Cc2ccc(OC(=O)c3ccccn3)cc2)cc1 | 55* | 0 | -2 | -10 | 17 | 45*
O=C(c1ccco1)N1CCN(Cc2ccccc2C(F)(F)F)CC1 | 66* | 0 | 0 | -4 | 8 | 12
COc1ccc(C2C=C(c3ccc(Cl)cc3)Nc3ncnn32)cc1OC (configuration not stated) | 21 | 0 | 1 | 4 | / | /
Cn1ncc2c(Nc3ccc(Cl)cc3Cl)ncnc21 | 12 | 0 | 1 | 2 | / | /
CCCOc1ccc(NC(=O)CC2C(=O)N(c3ccc(Cl)cc3)C(=S)N2Cc2cccnc2)cc1 (configuration not stated) | 10 | 0 | 0 | -3 | / | /
CCSc1nnc(NC(=O)c2c(-c3ccccc3Cl)noc2C)s1 | 114* | 0 | -1 | 6 | 25 | 12
O=C(CN1CCOCC1)Nc1ccccc1N1CCOCC1 | 87* | 0 | 2 | 7 | 16 | 17
O=C1CN(C(=O)COC(=O)c2c3c(nc4ccccc24)CCC3)c2ccccc2N1 | 72* | 0 | 2 | -1 | 19 | 15
O=C(NCC(O)C(=O)N1CCOCC1)c1cccc(Nc2ccc3[nH]ncc3c2)n1 (configuration not stated) | 57* | 0 | 0 | 8 | 62* | 7 | AlphaScreen DR=>6.5
COc1ccc(COCC(O)CNCCCN2CCOCC2)cc1OC (configuration not stated) | 54* | 0 | -1 | 9 | -7 | -2
O=C(NCc1ccco1)C1CCN(Cc2cccc(Cl)c2Cl)CC1 | 51* | 0 | 0 | 6 | -1 | -2
O=C1CC(N2CCOCC2)C(=O)N1c1cc(C(F)(F)F)ccc1Cl (configuration not stated) | 88* | 0 | -1 | 1 | -1 | 2
FC(F)(F)c1ccccc1CN1CCN(Cc2cccnc2)CC1 | 83* | 0 | 1 | -1 | 10 | 22
O=C(NNC(=S)NCc1ccco1)c1ccccn1 | 117* | -2 | -2 | 10 | 46* | 67*
CN(C)CCN(C(=O)OCc1ccccc1)c1cc(-c2cn[nH]c2)ccc1NC(=O)OCc1ccccc1 | 58* | 1 | 1 | -1 | 56* | -12 | AlphaScreen DR=>6.5
O=C(NCCn1nnn(-c2ccccc2)c1=O)c1cccs1 | -12 | 0 | 0 | 1 | / | /
COc1ccc(CN2CCC(N3CCCC3)CC2)cc1 | 52* | 0 | 0 | -2 | 3 | 3
SMILES | MITF primary | FBW7 activator | GPR151 activ | TEAD-YAP inh | MITF inh conf | AlphaScreen intf2 | others
COc1cc(OC)c(OC)cc1CN1CCN(Cc2cc(OC)c(OC)cc2Br)CC1 | 72* | 0 | -1 | 7 | 12 | 19
CN1CC[C@H](Oc2cc(-c3cn[nH]c3)ccc2NC(=O)OCc2ccccc2)C1 | 53* | 1 | -1 | 9 | 57* | -5 | AlphaScreen DR=>6.5
Cc1occc1C(=O)N/N=C/C1CC=CCC1 (configuration not stated) | 81* | 0 | -4 | -45 | -10 | -5
N#Cc1ccccc1Sc1ccccc1CC(=O)Nc1ccc(Cc2ccncc2)cc1 | 14 | 0 | 0 | 9 | / | /
CC(=O)Oc1ccc2c(=O)c(-c3ccc4c(c3)OCCO4)c(C)oc2c1 | 13 | 1 | 1 | -19 | / | /
COc1ccc(C(=O)c2sc3c(c2N)C2(CCCCC2)C(c2nc(-c4ccccc4)cs2)C(N)=N3)cc1 (configuration not stated) | -8 | 0 | 3 | 6 | / | /
O=C(C1CCCN(Cc2ccco2)C1)N1CCCCCC1 (configuration not stated) | 54* | 0 | 3 | 2 | 5 | -2
Cc1cccc(NC(=O)CC2S/C(=N\N=C\c3ccco3)NC2=O)c1C (configuration not stated) | 17 | 0 | 0 | 5 | / | /
COc1cc(NC(=O)c2nn3c(c2Cl)NC(c2cccs2)CC3C(F)(F)F)cc([N+](=O)[O-])c1 (configuration not stated) | 74* | 0 | 0 | -4 | -5 | -8
CCOC(=O)/C(C#N)=C/Nc1ccccc1NS(=O)(=O)c1cccc(C(C)=O)c1 | -1 | 0 | 2 | -6 | / | /
CC(C)n1nnnc1C(c1ccc(N(C)C)cc1)N1CCN(c2ccccc2F)CC1 (configuration not stated) | 23 | 0 | 0 | -30 | / | /
COc1cc(CN2CCN(Cc3ccc(Br)cc3)CC2)cc2c1OCO2 | 69* | 0 | 0 | -4 | 3 | 18
O=CN1CCN(C(=S)Nc2ccc(F)c(Cl)c2)CC1 | 8 | 0 | 2 | 1 | / | /
CCc1ccccc1OCCN1CCN(CC)CC1 | 77* | 0 | 1 | -4 | 12 | 13
COc1cccc(CN2CCN(C(=O)c3ccco3)CC2)c1 | 55* | 0 | 0 | 6 | -22 | -1
COc1cccc(OC)c1C(=O)N1CCN(Cc2ccco2)CC1 | 61* | 0 | 1 | 7 | -5 | -9
O=C(NC1CCCCC1)c1nn2c(c1Br)NC(c1cccs1)CC2C(F)(F)F (configuration not stated) | 60* | 0 | 1 | -1 | -9 | -9
COc1ccccc1CN1CCN(Cc2ccc(OC)c(OC)c2)CC1 | 62* | 0 | 0 | -1 | 7 | 13
CCCS(=O)(=O)N1CCN(Cc2ccccc2OCC)CC1 | 74* | 0 | -1 | 7 | 2 | 11
CCOc1ccccc1-c1nn2c(Cn3cnc4ccccc43)nnc2s1 | 7 | 0 | 3 | 1 | / | /
CCOc1ccccc1CN1CCN(S(=O)(=O)CC)CC1 | 29 | 0 | 1 | 7 | / | /
Cc1ccccc1NC(=O)c1sc2nc3c(cc2c1N)CN(C)CC3 | 2 | 1 | -1 | 6 | / | /
COc1ccc([N+](=O)[O-])cc1NC(=O)C1(c2ccc(OC)c(OC)c2)CCCC1 | 53* | 0 | 0 | -8 | -14 | -7
Cc1ccccc1CN1CCC(CN)CC1 | -4 | 0 | 0 | 11 | / | /
COc1ccccc1N1CCN(C(=O)CSc2nc3ccsc3c(=O)n2-c2ccc(Cl)cc2)CC1 | 2 | 0 | 1 | 4 | / | /
CCOc1cc(/C=N/Nc2nnc3c(n2)[nH]c2ccc(C)cc23)ccc1O | -7 | 0 | 0 | 3 | / | /
O=C(c1cc2nc(-c3ccc(Cl)c(Cl)c3)cc(C(F)(F)F)n2n1)N1CCOCC1 | -10 | 0 | 1 | 0 | / | /
CC(=O)c1cccc(N2C(=O)C3C4C=CC(CO)(O4)C3C2=O)c1 (configuration not stated) | -9 | 0 | -1 | -2 | / | /
CN(C)[C@@H]1C(=O)C(C(=O)NCN2CCCC2)=C(O)[C@@]2(O)C(=O)C3=C(O)c4c(O)cccc4[C@@](C)(O)[C@H]3C[C@@H]12 | 75* | 0 | 0 | -2 | 81* | 22 | AlphaScreen DR=>6.5
